Assay results reported in PubChem BioAssay AID624111 (Johns Hopkins Ion Channel Center, 2012).
In all, about 4,000 compounds went through this assay and about 60 (2%) were called active.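 Rule for the calls: active = duplicate-averaged calcium fluorescence ratio at least three times the standard deviation of buffer wells, a nonspecific response in parental cells; inactive = the rest.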 The entries come from a sample that favours actives as a whole.

Assay: calcium flux effects in cells lacking MrgX1 – parental HEK293 cells, Fluo-4 calcium flux, counter-screen for MrgX1 antagonist project, confirmation (AID 624111)
Conditions: parental HEK293, Fluo-4 calcium fluorescence, FDSS; at 10 µM

Structure (SMILES) | fluorescence ratio F(max-min)/F0
CCSc1nsc(NC(=O)Nc2cccc(C(C)=O)c2)n1 | inactive
Cc1ccc(OC(=O)c2cc3ccccc3o2)cc1 | inactive
Cc1[nH][nH]c(=O)c1C(c1ccc(-c2ccc(Cl)cc2)o1)c1c(C)[nH][nH]c1=O | inactive
Cc1nn(C(=O)c2ccoc2C)c(N)c1-c1ccccc1 | inactive
COc1cccc(CCNC(=O)COc2cccc3c2OC(C)(C)C3)c1 | inactive
COc1ccc(C(=O)NC(=S)NC2CCCCC2)cc1 | inactive
Cc1cccn2c(=O)c(/C=C3\SC(=S)N(CC(C)C)C3=O)c(NCCCOC(C)C)nc12 | 0.164 (active)
O=C(CSc1nncn1-c1cccnc1)N1CCOCC1 | inactive
CCN(c1cccc(C)c1)S(=O)(=O)c1ccc(-c2coc(C)n2)cc1 | inactive
CC1CCCCN1S(=O)(=O)c1ccc(C(=O)Nc2nnc(-c3cccs3)o2)cc1 (stereo unspecified) | inactive
O=C(c1cccs1)C1C(c2ccc(Br)cc2)NC(=S)NC1(O)C(F)(F)F (stereo unspecified) | inactive
COc1ccc(NC(=O)c2cc(-c3ccc(C)o3)nc3ccccc23)cc1 | inactive
FC(F)Oc1ccc(NC(=S)NCc2ccco2)cc1Cl | inactive
COC(=O)Cc1cc(=O)n(-c2nc3ccccc3s2)[nH]1 | inactive
Cc1cc(=O)oc2cc(NC(=O)C3CC(=O)N(Cc4ccccc4)C3)ccc12 (stereo unspecified) | inactive
CCN(CC)c1ccc(C2C3CCCCC3(O)CCN2CC(=O)Nc2ccccc2)cc1 (stereo unspecified) | inactive

Structure (SMILES) | fluorescence ratio F(max-min)/F0
O=C(CSc1c2c(nc3ccc(Cl)cc13)CCCC2)NCc1ccco1 | inactive
CCc1nnc(NC(=O)CSc2nc3c(c(=O)n2-c2ccccc2OC)SCC3)s1 | inactive
c1ccc(-c2[nH]ncc2-c2nc3ccccc3[nH]2)cc1 | inactive
COc1ccc2c(c1)OC(O)(C(F)(F)C(F)F)CC2=O (stereo unspecified) | inactive
Cc1cc(C)n(CCNC(=O)CC2C(=O)NCCN2Cc2ccc(C)o2)n1 (stereo unspecified) | inactive
O=C(CC(O)(C(F)(F)F)C(F)(F)F)Nc1ccc(Cl)c(Cl)c1 | inactive
CCCCC(=O)NNC(=S)NC(=O)C(c1ccccc1)c1ccccc1 | inactive
O=C(COC(=O)C1CCN(S(=O)(=O)c2ccc3c(c2)OCCO3)CC1)Nc1ccccc1OC(F)F | inactive
CN(C)CCn1c(=S)[nH]c2ccc(Cl)cc2c1=O | inactive
O=C(Nc1nnc(-c2ccccc2)o1)c1cc(-c2cccs2)nc2ccccc12 | inactive
Cc1ccc(-c2nn(C(C)(C)C)c3ncnc(N)c23)cc1 | inactive
COc1ccccc1N(CC(=O)N1CCCCC1)S(=O)(=O)c1ccccc1 | inactive
CCN(CC)CC(=O)Nc1nn(-c2ccccc2)nc1C(N)=O | inactive
N=C(N)SCc1cccc2ccccc12 | inactive
COc1cc(C2/C(=C(\O)c3ccc4c(c3)CC(C)O4)C(=O)C(=O)N2Cc2ccco2)ccc1O (stereo unspecified) | inactive
